9 compounds from PubChem BioAssay can be followed below.

Values without a mark were called inactive.

This test is described as follows: S. pombe growth modifiers, basal conditions – strain 972, OD600, 24 h, no modulator, primary screen (AID 1090).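 Also: basal condition with compound alone and no growth modifier present; test concentration not given here.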 To be noted: S. pombe 972 growth, higher = more signal, called active from +8 up or from −8 down.
Take `CC(=O)OC[C@H]1O[C@@H](ON=C(C)CCN2CCCCc3nc(C)c(C)cc32)[C@H](OC(C)=O)[C@@H](OC(C)=O)[C@@H]1OC(C)=O`: the z-score is -0.149.
Consider `O=C1C=C[C@@H](O)[C@@H]2[C@@H]3C(=O)N(c4cccc(Oc5ccccc5)c4)C(=O)[C@@H]3CC[C@@H]12`, for which the z-score was -0.753.
Next, `CCOC(=O)[C@H](CC(C)C)NC(=O)CCC1CC(OC(=O)NCCc2ccc(F)cc2)CC2(CCCC(COC(=O)NCCOC)O2)O1` (some centres undefined): 1.13; `CCN1C(=O)[C@H]2[C@H]3[C@H](O)[C@H](O)CC(=NOC(C)CN4CCCc5nc(C)c(C)cc54)[C@@H]3CC[C@H]2C1=O` (some centres undefined): 1.19; `CC(C)=CCCC(C)=CCON=C1[C@H]2CCn3c(=O)n(-c4ccccc4)c(=O)n3[C@H]2[C@H](O)[C@@H]2O[C@H]12`: -5.66.
On to `O=C1C=C[C@@H](O)[C@@H]2[C@@H]3C(=O)N(Cc4ccccc4)C(=O)[C@@H]3CC[C@@H]12`, for which the z-score is -0.676.
With `CCCCOC(OCCCC)C(O)CSc1ccc2ccccc2c1` (centres undefined), the z-score was -2.25.
Next, `CC[C@@H](c1ccccc1)n1c(=O)n2n(c1=O)[C@H]1[C@H](O)[C@@H]3O[C@@H]3C(=NOCc3ccccc3)[C@H]1CC2`: -1.17; `CC(CCN1CCCc2nc(C)c(C)cc21)=NOC[C@@H](C)[C@H](OCc1ccccc1)C(C)C`: -1.8.
